From PubChem BioAssay
Tg IFNy HTS – inhibitors of Toxoplasma gondii growth with IFN-gamma; activity change, negative = inhibition, % (no concentration beside the values); 3.8% of 69,000 active; Toxoplasma gondii growth in IFN-gamma-treated host cells; stronger effect = lower value; in the data active = activity change below about -70%, passing the limit was not always enough;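 note: host cells are HeLa cells infected with Toxoplasma gondii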
* hit, by the source's call; ! = not active in a repeat. Shown is part of a subset that was picked to be rich in hits.

SMILES	Tg IFNy HTS
Cc1ccc2[nH]nc(C(=O)N3CCCC3c3ccc(Cc4ccccc4F)cn3)c2c1 (configuration not stated)	-105*
Cc1cc(C)n(Cc2cc(C(=O)N3CCC(O)(c4ccccc4C)C3)n[nH]2)n1 (configuration not stated)	-12
NC(N)=N/N=C/c1c(Cl)cccc1Cl	-4
COc1cccc(C(=O)NCCc2csc(-c3ccc(F)cc3)n2)c1	-68
O=C(O)c1cc(O)cc(-c2ccccc2CN2CCOCC2)c1	-1
COc1ccc(C(=O)Nc2ccc(-c3nc(Cn4nc(C)cc4C)c(C)o3)cc2)cc1F	114
C[C@H]1[C@H](C)CC[C@]2(C(=O)O)CC[C@]3(C)C(=CC[C@@H]4[C@@]5(C)C[C@@H](O)[C@H](O)[C@@](C)(CO)[C@@H]5CC[C@]43C)[C@H]12	-74*!
Cc1cccc(C(=O)Nc2ccc(-c3nc(Cn4cc(C)cn4)c(C)o3)cc2)c1	-87*
CSc1nn(-c2c(Cl)cc(C(F)(F)F)cc2Cl)c(N)c1C#N	-101*
Brc1ccc(Nc2c3ccccc3nc3ccccc23)cc1	-92*
CCOCc1nnc(NC(=O)Cc2coc3cc(C)c(C)cc23)s1	-45
CCC(=O)Nc1ccc(-c2nnc(C(F)(F)F)o2)cc1C	22
CCN1c2cc(C)ccc2-n2cccc2C12CCN(C(=O)Nc1ccc(F)c(Cl)c1)CC2	0
CCCCCCCCCCCCCCCC(=O)OC[C@H](NC(=O)C(Cl)Cl)[C@H](O)c1ccc([N+](=O)[O-])cc1	20
CCCn1cc(C(=O)NC2CC3(CCOCC3)Oc3ccccc32)c(C)n1 (configuration not stated)	6
COc1ccc(-c2nc(NCCc3ccccc3)c3ccccc3n2)cc1	-48
Cc1ncccc1NC(=O)c1ccc2nnc(C3CCN(C(C)C)C3)n2c1 (configuration not stated)	23
Cn1nc(CNc2ncccn2)c2c1CNCC2	2
CCOc1cc(C(=O)NCCc2csc(-c3cccc(F)c3)n2)cc(OCC)c1OCC	39
Cc1ccc2[nH]c3c(c2c1)CN(C)CC3	12
CCc1nc(C)cc(-c2cccc3cccnc23)n1	1
C[C@]12CCC(=O)C=C1[C@@H]1C[C@@H]1[C@H]1[C@@H]3[C@@H]4C[C@@H]4[C@@]4(CCC(=O)O4)[C@@]3(C)CC[C@@H]12	-85*
Cc1ccc(-c2nnc(CN3CCCCC3c3ccccn3)o2)n1C (configuration not stated)	-7
CCOC(=O)c1ccccc1NC(=O)c1nc(Nc2ccc(Cl)cc2)c2ccccc2n1	-28
CCS(=O)(=O)N1CCOCC1c1nccc(NCc2ccco2)n1 (configuration not stated)	9
SMILES	Tg IFNy HTS
c1csc(-c2[nH]ncc2-c2ccnc(N3CCOCC3)n2)c1	-106*
COCCNC(=O)c1ccc(N(C)S(=O)(=O)c2ccccc2)cc1	-9
CCN1C(=O)N(Cc2cccc(OC)c2)C(=O)C12CCN(Cc1cc3ccccc3s1)CC2	-90*
Cn1nc(CNc2ncccn2)c2c1CN(C(=O)c1ccccc1F)CC2	-106*
O=C(Nc1cncc(-c2nc3ccccc3o2)c1)c1cccc(Cl)c1	-1
CC(NC(=O)NC(C)(C)C)c1ccccc1 (configuration not stated)	-19
FC(F)(F)c1cccc(CN(Cc2ccccn2)CC2CCCO2)c1 (configuration not stated)	-10
O=C(/C=C/c1ccccc1)NC(NC(=S)Nc1ccc(Cl)cc1)C(Cl)(Cl)Cl (configuration not stated)	-78*
COc1ccc(-c2nc(-c3ccc(O)cc3)[nH]c2-c2ccc(OC)cc2)cc1	8
COc1ccc(S(=O)(=O)N(C)C[C@@H]2OCCCC[C@H](C)Oc3ccc(NC(=O)Cc4ccccc4)cc3C(=O)N([C@@H](C)CO)C[C@H]2C)cc1	-125*
O=C(O)CCc1ccc(NCc2cccc(Oc3ccccc3)c2)cc1	14
CCN1C(=O)CCc2cc(NS(=O)(=O)c3cccc(C)c3)ccc21	-43
O=C(NCCc1csc(-c2ccc(Cl)cc2)n1)c1ccccc1	-40
Cc1nc2ccc(C(=O)O)cc2nc1C	6
CCCCN1CCC(O)(c2cnc(OC)nc2OC)CC1	-22
CCS(=O)(=O)N1CCC2(CC1)COC(COCc1ccncc1)C2 (configuration not stated)	-3
CCc1cnc(C)nc1-c1cccc(-n2cccn2)c1	10
Cc1nc(SCC(=O)NCC2CCCOC2)oc1C (configuration not stated)	6
CNC(=O)c1ccc(-c2nc(CN3CCN(c4ccccc4)CC3)c(C)o2)cc1	23
Cc1ccc(NC(=O)c2ccc3nnc4nc(C)n(C5CCCC5)c4c3c2)cn1	-22
Cc1cc(C)cc(NC(=O)c2nnn(Cc3nc(-c4ccc(OC(C)C)cc4)oc3C)c2C)c1	-66
O=C1[C@@H]2C[C@H](O)CCN2C(=O)CN1CCCn1ccnc1	-8
O=C(Oc1cccc(NC2=NS(=O)(=O)c3ccccc32)c1)c1ccc(Cl)cc1Cl	-2
Cn1nc2n(c1=O)CC(C(=O)N1C[C@@H]3[C@H](C1)[C@H]1CC[C@@H]3O1)CC2 (some centres not stated)	27
OCC1OC(n2cnc3c(NC4CCCC4)nc(Cl)nc32)C(O)C1O (configuration not stated)	2
SMILES	Tg IFNy HTS
O=C(Cc1ccc(F)cc1)N1CCC2(CC1)COCCN(c1ncccn1)C2	-15
COc1ccc(S(=O)(=O)Nc2ccc3c(c2)OC[C@@H](C)N(Cc2cc(F)ccc2F)C[C@@H](C)[C@H](OC)CN(C)C3=O)cc1	-90*
CCCCN(C)C(=O)c1ccc2ccc(N3CCN(CC4CC4)CC3)n2c1	20
Cc1nc2ncccn2c1C(=O)N1CCCC(C(=O)c2ccc3c4c(cccc24)CC3)C1 (configuration not stated)	-1
COCC(=O)Nc1ccc(-c2nc(Cn3nc(C)c(C)c3C)c(C)o2)cc1	60
Cc1ccc(CNc2ccc(C(=O)N(C)Cc3noc(C(C)C)n3)cc2)cc1	-6
Cc1ccc(Nc2ncnc3c2cnn3-c2ccc(Cl)cc2)cc1	22
COc1ccc(C2(C(=O)N3CCC(n4nc(-c5ccsc5)ccc4=O)CC3)CC2)cc1	-95*
O=C(c1ccccc1)N1CCc2c([nH]c3ccccc23)C1c1ccc(F)cc1 (configuration not stated)	-85*
CN(C)C(=O)CCCn1cnc(-c2ccccc2)c1-c1cc2ccccc2[nH]1	-6
